Reference: the supplement of paper PMC9694430
Where a name gives a salt, the structure may show the parent alone.

Experiments:
Test in all cases: thermal shift delta Tm vs DMSO control; higher = stronger stabilization (binding)
Settings in all cases: 12.5 µM; protein concentration 2 µM
LOC_OS01G01410-cb001 = system: LOC_OS01G01410-cb001
Method in brief: (§1)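 Heating from 25°C to 95°C at 0.05°C/s, fluorescence was recorded for 19.5 μl wells of 2 μM E. coli-expressed, purified rice kinase domain in 100 mM potassium phosphate pH 7.5, 150 mM NaCl, 10% glycerol and 5 × SYPRO Orange with compound in DMSO. Boltzmann fits gave melting temperatures for this differential scanning fluorimetry assay. The shift reported is the mean of three replicates against the DMSO-only protein.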

LOC_OS01G02750-cb003 = system: LOC_OS01G02750-cb003
Method in brief: as §1

LOC_OS01G10900-cb004 = system: LOC_OS01G10900-cb004
Method in brief: as §1

LOC_OS01G13800-cb001 = system: LOC_OS01G13800-cb001
Method in brief: as §1

LOC_OS01G14860-cb001 = system: LOC_OS01G14860-cb001
Method in brief: as §1

LOC_OS01G21960-cb002 = system: LOC_OS01G21960-cb002
Method in brief: as §1

LOC_OS01G39600-cb002 = system: LOC_OS01G39600-cb002
Method in brief: as §1

LOC_OS01G48390-cb002 = system: LOC_OS01G48390-cb002
Method in brief: as §1

LOC_OS01G51400-cb002 = system: LOC_OS01G51400-cb002
Method in brief: as §1

LOC_OS01G52050-cb004 = system: T1, LOC_OS01G52050-cb004
T1 sequence (whole entry): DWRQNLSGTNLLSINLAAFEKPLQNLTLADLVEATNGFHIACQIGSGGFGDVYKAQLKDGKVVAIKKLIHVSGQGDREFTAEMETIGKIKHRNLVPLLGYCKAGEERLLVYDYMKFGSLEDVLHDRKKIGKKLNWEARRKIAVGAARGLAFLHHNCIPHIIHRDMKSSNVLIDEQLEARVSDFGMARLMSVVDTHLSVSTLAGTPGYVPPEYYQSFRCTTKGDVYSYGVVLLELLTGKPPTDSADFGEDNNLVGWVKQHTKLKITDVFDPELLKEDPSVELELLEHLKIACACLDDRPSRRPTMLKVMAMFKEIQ
Method in brief: as §1
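Further: purified Escherichia coli-expressed rice kinase domain construct.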

Compound	thermal shift delta Tm (LOC_OS01G01410-cb001)	thermal shift delta Tm (LOC_OS01G02750-cb003)	thermal shift delta Tm (LOC_OS01G10900-cb004)	thermal shift delta Tm (LOC_OS01G13800-cb001)	thermal shift delta Tm (LOC_OS01G14860-cb001)	thermal shift delta Tm (LOC_OS01G21960-cb002)	thermal shift delta Tm (LOC_OS01G39600-cb002)	thermal shift delta Tm (LOC_OS01G48390-cb002)	thermal shift delta Tm (LOC_OS01G51400-cb002)	thermal shift delta Tm (LOC_OS01G52050-cb004)
Nc1[nH]nc2nnc(-c3c(-c4ccccc4)nn4ccccc34)cc12	0.52 °C	0.34 °C	0.36 °C	0.24 °C	1.87 °C	0.45 °C	-0.05 °C	0.56 °C	0.19 °C	0.56 °C
CC(C)S(=O)(=O)c1ccc2nccc(Nc3ccc4scnc4c3)c2c1	0.88 °C	1.53 °C	0.44 °C	0.78 °C	0.59 °C	0.58 °C	0.91 °C	2.39 °C	0.31 °C	3.11 °C
COc1cc2c3cc1Oc1c(OC)c(OC)cc4c1[C@@H](Cc1ccc(O)c(c1)Oc1ccc(cc1)C[C@@H]3N(C)CC2)N(C)CC4 [Berbamine (dihydrochloride)]	-0.04 °C	0.3 °C	0.03 °C	-0.62 °C	-0.18 °C	0.36 °C	-0.05 °C	0.32 °C	-0.01 °C	0.22 °C
O=C(Nc1cccc(Nc2ncc(Br)c(NCCc3cnc[nH]3)n2)c1)N1CCCC1	5.28 °C	2.32 °C	0.86 °C	0.31 °C	4.24 °C	3.16 °C	7.21 °C	4.8 °C	1.21 °C	11.9 °C
Cc1cc(Nc2cc(N3CCN(C)CC3)nc(/C=C/c3ccccc3)n2)n[nH]1	2.2 °C	1.8 °C	1.93 °C	-0.23 °C	2.99 °C	2.75 °C	2.83 °C	2.45 °C	0.24 °C	3.7 °C
COc1cccc2cc(-c3nc([C@H]4CC[C@H](C(=O)O)CC4)n4ncnc(N)c34)[nH]c12	0.94 °C	0.05 °C	0.36 °C	-0.29 °C	0.44 °C	0.7 °C	0.94 °C	0.31 °C	0.16 °C	0.07 °C
COc1c(C)c(C(=O)c2ccc(N)c(C(=O)O)c2)n2ccccc12	0.21 °C	1.05 °C	0.42 °C	-0.23 °C	0.24 °C	0.79 °C	-11.6 °C	0.46 °C	0.21 °C	0.12 °C
C[C@@H]1COC(Nc2ccc3ncnc(Nc4ccc(OCc5nccs5)c(Cl)c4)c3c2)=N1 [Varlitinib]	2.18 °C	0.28 °C	0.95 °C	0.39 °C	1.1 °C	2.04 °C	0.66 °C	1.02 °C	0.22 °C	0.92 °C
CN(C[C@@H]1COCCO1)S(=O)(=O)Nc1ccc2ccc3ncc(-c4cnn(C)c4)cc3c(=O)c2c1	2.9 °C	3.39 °C	1.59 °C	-0.75 °C	0.52 °C	1.85 °C	2.41 °C	0.37 °C	0.29 °C	10.3 °C
C=CC(=O)N1CCN(CCCn2c(=O)c(-c3c(Cl)c(OC)cc(OC)c3Cl)cc3cnc(NC)nc32)CC1	0.19 °C	0.26 °C	0.4 °C	-0.37 °C	0.42 °C	0.28 °C	0.11 °C	0.23 °C	0.12 °C	0.46 °C
COc1cc(CCc2cc(NC(=O)c3ccc(N4CC(C)NC(C)C4)cc3)n[nH]2)cc(OC)c1 (stereo not given)	1.93 °C	0.89 °C	7.96 °C	-0.99 °C	0.38 °C	0.1 °C	0.43 °C	6.33 °C	0.35 °C	0 °C
COc1ccc(CCNCc2ccc(OCc3ccc(Cl)nc3)c(OC)c2)cc1OC	0.02 °C	0.3 °C	0.52 °C	0.46 °C	0.35 °C	0.01 °C	0.48 °C	0.52 °C	-0.03 °C	-0.18 °C
c1cc(-c2cnn3cc(-c4ccc(OCCN5CCCCC5)cc4)cnc23)ccn1 [Dorsomorphin 2HCl]	4.71 °C	10.2 °C	8.66 °C	0.11 °C	2.59 °C	3 °C	7.6 °C	5.88 °C	0.21 °C	6.74 °C
CC(C)(C)NS(=O)(=O)c1cncc(-c2cc(F)c3nc(N)nn3c2)c1	0.2 °C	0.93 °C	0.04 °C	0.1 °C	0.32 °C	0.56 °C	0.65 °C	0.32 °C	0.36 °C	0.57 °C
Cc1ccc(NC(=O)c2ccc(CN3CCN(C)CC3)cc2)cc1Nc1nccc(-c2cccnc2)n1 [Imatinib (STI571)]	0.68 °C	0 °C	1.47 °C	-0.47 °C	0.24 °C	-0.24 °C	-0.27 °C	1.69 °C	0.14 °C	0.62 °C
O=C(Nc1cccc(C(F)(F)F)c1)c1cccc2cc(Oc3cc(CO)ncn3)ccc12	0.74 °C	0.11 °C	0.77 °C	0.56 °C	0.71 °C	0.94 °C	-0.03 °C	0.4 °C	0.1 °C	0.38 °C
N#CC[C@H](C1CCCC1)n1cc(-c2ncnc3[nH]ccc23)cn1	0.74 °C	1.15 °C	0.65 °C	-0.01 °C	1.62 °C	1.47 °C	0.6 °C	0.4 °C	-0.02 °C	0.98 °C
CC(C)(C)c1cc(NC(=O)Nc2ccc(Oc3ccnc4[nH]c(=O)cnc34)cc2F)n(-c2ccccc2)n1	-0.24 °C	1.82 °C	0.63 °C	0.95 °C	6.67 °C	0.63 °C	0.19 °C	0.23 °C	0.46 °C	0.84 °C
CNC(=O)Nc1ccc(-c2nc(N3CC4CCC(C3)O4)c3cnn(C4CCC5(CC4)OCCO5)c3n2)cc1	0.49 °C	1.08 °C	0.69 °C	0.32 °C	0.37 °C	1.21 °C	-0.16 °C	0.79 °C	0.4 °C	0.38 °C
CCCNC(=O)c1cn2ncnc(Nc3cc(C(=O)NC4CC4)ccc3C)c2c1C	0.17 °C	0.08 °C	-0.05 °C	-0.27 °C	0.01 °C	-0.06 °C	0.07 °C	-0.01 °C	0.04 °C	0.26 °C
CC(C)Oc1ccc(-c2nn([C@@H](C)c3oc4ccc(F)cc4c(=O)c3-c3cccc(F)c3)c3ncnc(N)c23)cc1F	0.45 °C	1.4 °C	0.72 °C	0.18 °C	0.59 °C	0.77 °C	-0.2 °C	1.45 °C	0.32 °C	0.73 °C
